The full ranking holds about 8,300 sequences; the median of “log2 fold change of degron read counts, EGFP-low vs EGFP+ sorted cells (limma voom), compound-induced degradation” is about -1.1, and the highest 2% start at about 3.2. Only a selection was taken, and the highest values are over-represented in it overall.
T1: CRBN, Q96SW2
T1 chain: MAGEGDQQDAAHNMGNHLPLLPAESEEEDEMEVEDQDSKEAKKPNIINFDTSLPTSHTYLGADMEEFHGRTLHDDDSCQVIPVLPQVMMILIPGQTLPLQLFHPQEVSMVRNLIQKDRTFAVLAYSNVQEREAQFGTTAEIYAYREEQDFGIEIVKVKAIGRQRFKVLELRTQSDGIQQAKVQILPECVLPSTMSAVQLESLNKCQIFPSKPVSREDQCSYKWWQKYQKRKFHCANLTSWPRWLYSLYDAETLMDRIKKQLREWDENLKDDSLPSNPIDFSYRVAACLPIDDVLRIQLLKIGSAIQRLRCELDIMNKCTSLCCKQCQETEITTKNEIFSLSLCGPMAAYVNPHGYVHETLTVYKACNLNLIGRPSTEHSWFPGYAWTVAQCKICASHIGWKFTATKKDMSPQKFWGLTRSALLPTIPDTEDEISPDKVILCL


Target: T1, CRBN, Q96SW2
Assay: log2 fold change of degron read counts, EGFP-low vs EGFP+ sorted cells (limma voom), compound-induced degradation; higher = more compound-induced degradation of the degron-EGFP fusion; degrons are variants of IKZF1/3 zinc finger 2; compound dose not given here
Details: Jurkat, 18 h
[1] = compound: compound 19 (5-tert-butyl-thalidomide)
[2] = compound: compound 22 (5-morpholino-thalidomide)
[3] = compound: compound 33 (diphenyl IMiD analogue)
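Also: pooled lentiviral library of zinc finger degron-EGFP fusions in mCherry-positive Jurkat cells, FACS-sorted after compound exposure, with degron abundance counted by next-generation sequencing.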

| Sequence | log2 fold change of degron read counts [1] | log2 fold change of degron read counts [2] | log2 fold change of degron read counts [3] | log2 fold change of degron read counts (compound: thalidomide) |
| --- | --- | --- | --- | --- |
| LYCEICGFHCTQKGNLLRHIKL [46L_47Y_49E_50I_52G_53F_54H_55C_67L_, Q9UKT9] | 3.13 | 3.42 | 2.8 | 1.66 |
| LICEICGFHCTQKGNLLRHIKL [46L_47I_49E_50I_52G_53F_54H_55C_67L_, Q9UKT9] | -0.287 | 0.622 | 1.12 | 1.6 |
| LWCEICGFHCTQKGNLLRHIKL [46L_47W_49E_50I_52G_53F_54H_55C_67L_, Q9UKT9] | 2.73 | 3.48 | 2.33 | 1.12 |
| LCCEICGFHCTQKGNLLRHIKL [46L_47C_49E_50I_52G_53F_54H_55C_67L_, Q9UKT9] | 0.332 | -0.174 | 1.51 | 0.845 |
| LACEICGFHCTQKGNLLRHIKL [46L_47A_49E_50I_52G_53F_54H_55C_67L_, Q9UKT9] | 1.51 | 0.415 | 0.86 | -0.0575 |
| LSCEICGFHCTQKGNLLRHIKL [46L_47S_49E_50I_52G_53F_54H_55C_67L_, Q9UKT9] | 0.928 | 0.357 | 0.553 | 0.222 |
| FHCNQCGARFTQKGNLLRHIKL [46F_47H_49N_50Q_52G_53A_54R_55F_67L_, Q9UKT9] | -1.49 | -1.78 | -1.81 | -2.18 |
| FVCNQCGHTFTQKGNLLRHIKL [46F_47V_49N_50Q_52G_53H_54T_55F_67L_, Q9UKT9] | -3.49 | -3.28 | -3.04 | -3.41 |
| LECPICGFDCTQKGNLLRHIKL [46L_47E_49P_50I_52G_53F_54D_55C_67L_, Q9UKT9] | -2.52 | -2.45 | -1.18 | -0.86 |
| LYCNQCGFYCTQKGNLLRHIKL [46L_47Y_49N_50Q_52G_53F_54Y_55C_67L_, Q9UKT9] | -0.857 | -0.989 | -0.803 | -0.772 |
| FECPICGAVFTQKGNLLRHIKL [46F_47E_49P_50I_52G_53A_54V_55F_67L_, Q9UKT9] | 0.283 | -0.0372 | 2.77 | 3.33 |
| FGCPICGAVFTQKGNLLRHIKL [46F_47G_49P_50I_52G_53A_54V_55F_67L_, Q9UKT9] | 3.56 | 2.54 | 2.82 | 1.23 |
| FVCPICGAVFTQKGNLLRHIKL [46F_47V_49P_50I_52G_53A_54V_55F_67L_, Q9UKT9] | -0.253 | 1.32 | 2.04 | 2.17 |
| FRCPICGAVFTQKGNLLRHIKL [46F_47R_49P_50I_52G_53A_54V_55F_67L_, Q9UKT9] | -1.19 | -0.551 | 1.51 | 1.37 |
| FSCPICGAVFTQKGNLLRHIKL [46F_47S_49P_50I_52G_53A_54V_55F_67L_, Q9UKT9] | 2.16 | 1.75 | 2.72 | 1.48 |
| FACPICGAVFTQKGNLLRHIKL [46F_47A_49P_50I_52G_53A_54V_55F_67L_, Q9UKT9] | 2.91 | 1.96 | 1.75 | 1.06 |
| FTCPICGAVFTQKGNLLRHIKL [46F_47T_49P_50I_52G_53A_54V_55F_67L_, Q9UKT9] | 0.104 | 2.31 | 2.43 | 2.95 |
| FQCPICGAVFTQKGNLLRHIKL [46F_47Q_49P_50I_52G_53A_54V_55F_67L_, Q9UKT9] | 0.109 | 3.16 | 2.7 | 3.67 |

| Sequence | log2 fold change of degron read counts [1] | log2 fold change of degron read counts [2] | log2 fold change of degron read counts [3] | log2 fold change of degron read counts (compound: thalidomide) |
| --- | --- | --- | --- | --- |
| FICPICGAVFTQKGNLLRHIKL [46F_47I_49P_50I_52G_53A_54V_55F_67L_, Q9UKT9] | -0.717 | 0.836 | 1.86 | 1.85 |
| FRCEICGRHFTQKGNLLRHIKL [46F_47R_49E_50I_52G_53R_54H_55F_67L_, Q9UKT9] | -2.34 | -2.75 | -1.24 | -1.05 |
| FLCEVCGAYFTQKGNLLRHIKL [46F_47L_49E_50V_52G_53A_54Y_55F_67L_, Q9UKT9] | -0.235 | -1.51 | 0.35 | 0.301 |
| FNCNQCGRWFTQKGNLLRHIKL [46F_47N_49N_50Q_52G_53R_54W_55F_67L_, Q9UKT9] | -2.05 | -2.2 | -1.98 | -1.8 |
| LLCNQCGFPCTQKGNLLRHIKL [46L_47L_49N_50Q_52G_53F_54P_55C_67L_, Q9UKT9] | -1.89 | -1.87 | -1.69 | -1.84 |
| FVCEVCGAMFTQKGNLLRHIKL [46F_47V_49E_50V_52G_53A_54M_55F_67L_, Q9UKT9] | -0.335 | 1.3 | 1.8 | 2.05 |
| FSCEVCGAMFTQKGNLLRHIKL [46F_47S_49E_50V_52G_53A_54M_55F_67L_, Q9UKT9] | 2.43 | 1.36 | 1.15 | 0.408 |
| FYCEVCGAMFTQKGNLLRHIKL [46F_47Y_49E_50V_52G_53A_54M_55F_67L_, Q9UKT9] | 3.32 | 3.43 | 2.43 | 0.383 |
| FGCEVCGAMFTQKGNLLRHIKL [46F_47G_49E_50V_52G_53A_54M_55F_67L_, Q9UKT9] | 3.32 | 2.09 | 1.16 | -0.148 |
| FNCEVCGAMFTQKGNLLRHIKL [46F_47N_49E_50V_52G_53A_54M_55F_67L_, Q9UKT9] | 0.96 | -0.745 | -0.544 | -0.743 |
| FECEVCGAMFTQKGNLLRHIKL [46F_47E_49E_50V_52G_53A_54M_55F_67L_, Q9UKT9] | -1.4 | -1.93 | 0.328 | 1.08 |
| FHCEVCGAMFTQKGNLLRHIKL [46F_47H_49E_50V_52G_53A_54M_55F_67L_, Q9UKT9] | 1.44 | 1.27 | 0.505 | -0.808 |
| FACEVCGAMFTQKGNLLRHIKL [46F_47A_49E_50V_52G_53A_54M_55F_67L_, Q9UKT9] | 3.25 | 1.34 | 0.261 | -0.323 |
| FFCEVCGAMFTQKGNLLRHIKL [46F_47F_49E_50V_52G_53A_54M_55F_67L_, Q9UKT9] | 3.14 | 3.15 | 2 | 0.314 |
| FQCEVCGAMFTQKGNLLRHIKL [46F_47Q_49E_50V_52G_53A_54M_55F_67L_, Q9UKT9] | -0.365 | 2.11 | 2.44 | 3.52 |
| FDCEVCGAMFTQKGNLLRHIKL [46F_47D_49E_50V_52G_53A_54M_55F_67L_, Q9UKT9] | -0.122 | -0.858 | 0.0809 | 0.0891 |
| FKCEVCGAMFTQKGNLLRHIKL [46F_47K_49E_50V_52G_53A_54M_55F_67L_, Q9UKT9] | -1.98 | -3.85 | -3.74 | -1.96 |

From the supplement of paper PMC12645437, “Orthogonal IMiD-Degron Pairs Induce Selective Protein Degradation in Cells” (ACS Chemical Biology, 2025)
